# Source: PubChem BioAssay (National Center for Advancing Translational Sciences (NCATS))
# An excerpt weighted towards active compounds, which were near 3.1% of everything screened.
# Tau fibril FP: tau fibrillization inhibition (FP). P10636. K18 P301L tau heparin fibrillization, Alexa594 FP, 6 h. Potency, µM (series often up to 57.7 µM), without a hit: at the top dose activity, negative = inhibition, actives largely listed as inhibitors. hit rate 0.39% among 280,000. AID 1468; also: nearly all actives have a fitted effect of over 55% in size
# Target sequence (P10636 561-689 P618L limits assumed): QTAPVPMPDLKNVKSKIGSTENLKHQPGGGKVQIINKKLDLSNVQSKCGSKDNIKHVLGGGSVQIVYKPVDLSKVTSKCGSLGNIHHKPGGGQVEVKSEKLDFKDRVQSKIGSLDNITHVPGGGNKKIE
#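 Quantitative HTS format: compounds meet 15 uM recombinant K18 P301L tau and Alexa 594-tau tracer in 100 mM sodium acetate pH 7; 20 uM heparin triggers fibrillization at 37 C over 6 hr; FP gives the signal.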
# TexasRed fluor: alters Texas Red total fluorescence, flagging assay interference; Potency, µM (top dose mostly 106 µM), for the others: at the top dose fluorescence change, negative = quenching; hit rate 0.29% among 280,000; AID 1479; TRb/SRC2 Texas Red total fluorescence interference; active = well fitted curve in either direction with a large enough effect; inconclusive = small, poorly fitted or top-dose-only effect
#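 Human TRβ ligand-binding domain (0.6 uM) and Texas Red SRC2 peptide (20 nM) in Tris buffer with 1 uM T3 and 5% DMSO were incubated with pinned compound for 5 hr at ambient temperature. Total fluorescence was computed as S + 2P (555/632 nm).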
# Tau ThT inhib: inhibitors of human tau fibril formation, thioflavin T binding. P10636. hit rate 2.1% among 270,000. Potency, µM (doses to about 57.4 µM), inactives show at the top dose activity, negative = inhibition, actives largely listed as inhibitors. AID 1460. recombinant tau K18 P301L, heparin-induced fibrillization, ThT fluorescence; also: nearly all actives have a fitted effect of over 55% in size
#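 ThT emission at 510 nm, taken 1 hr after adding 30 uM dye, quantifies aggregates formed when 20 uM heparin acts on human tau K18 P301L for 6 hr at 37 C.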
# TRb-SRC2 inh: TRbeta-SRC2 interaction inhibition | P10828 | TRbeta-SRC2 peptide binding, fluorescence polarization; receptor liganded with 1 µM T3 | Potency, µM (titrated, usually from 106 µM), without a hit: top-dose activity change, negative = inhibition, hits mostly inhibitors | hit rate 0.065% among 280,000;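 also: plate controls were bound peptide for no effect and peptide without receptor for full effect; nearly all actives have a fitted effect of over 50% in size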
# Target sequence (P10828 whole entry, looked up): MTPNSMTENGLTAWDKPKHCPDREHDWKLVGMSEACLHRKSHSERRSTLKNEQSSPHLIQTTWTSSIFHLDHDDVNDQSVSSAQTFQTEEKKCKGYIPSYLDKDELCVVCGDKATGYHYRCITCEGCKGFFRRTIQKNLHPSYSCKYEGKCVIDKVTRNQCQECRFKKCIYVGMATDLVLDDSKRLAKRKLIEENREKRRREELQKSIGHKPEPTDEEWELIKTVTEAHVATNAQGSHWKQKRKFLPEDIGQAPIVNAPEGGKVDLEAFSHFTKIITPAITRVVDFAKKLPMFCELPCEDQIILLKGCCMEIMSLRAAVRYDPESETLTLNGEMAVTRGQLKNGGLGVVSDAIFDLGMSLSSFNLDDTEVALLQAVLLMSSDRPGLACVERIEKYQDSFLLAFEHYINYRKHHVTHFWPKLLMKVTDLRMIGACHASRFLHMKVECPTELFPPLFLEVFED
#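 Human TRb LBD (0.6 uM) plus Texas Red-labeled SRC2 peptide (20 nM), 1uM T3, 5% DMSO, 5 hr at ambient temperature. Decreased polarization (555/632 nm) flags inhibition; data normalized to free and bound peptide controls.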
# Tau fluor cs: counter-screen for tau fibril formation inhibitors; hit rate 0.93% among 280,000; Potency, µM (doses to about 57.7 µM), inactives show top-dose activity change, negative = decrease; tau K18 P301L (four-repeat tau fragment) Alexa594 fluorescence, heparin fibrillization; AID 1463; also: nearly all actives have a fitted effect of over 55% in size
#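 Human K18 P301L tau (15 uM unlabeled plus 0.24 uM Alexa 594-labeled, final) in 100 mM sodium acetate pH 7 was mixed with compound and 20 uM heparin and incubated 6 hr at 37 C.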
# An asterisk follows results filed as active; u = inconclusive; x = not tested or not shown; [ ] = another dose, or the depositor's remark. Unless noted, calls follow the shape of the dose curve; as a rule, active = well fitted curve in the direction sought with a large enough effect; inconclusive = small, poorly fitted or top-dose-only effect, or another doubt; inactive = no such curve, though single readings can be large; an effect the other way counts as inactive or inconclusive. Unless noted, % is scaled to controls: 0 for no effect and ±100 for the full control effect; potency is read from the fitted curve at half-maximal effect.
SMILES,Tau fibril FP,TexasRed fluor,Tau ThT inhib,TRb-SRC2 inh,Tau fluor cs
CCCNC(=O)CSc1nc(-c2ccc(OC)cc2)cc(C(F)(F)F)n1,u,-2%,6%,7%,2%
Cc1c(C(=O)NCc2ccccc2)sc2nc3n(c(=O)c12)CCCCC3,-10%,-28%,u,2%,-2%
CC(=O)NC/C(C)=N\Nc1ccc([N+](=O)[O-])cc1,-1%,-5%,16µM*,1%,-27%
O=C(/C=C/c1ccccc1)c1cccs1,9%,0%,u,4%,-16%
COc1cccc(CNC(=O)c2cc(S(=O)(=O)N3CCCCCC3)cn2C)c1,0%,u,9%,-2%,4%
Cc1ccc(C2C3CSCC=C3C(C#N)=C(N)C2(C#N)C#N)cc1 (stereo unspecified),u,5%,20µM*,3%,-29%
COc1ccc(-c2cc(C(F)(F)F)nc(SCCC(=O)Nc3ccc(OC)c(OC)c3)n2)cc1,14%,-18%,u,-4%,u
COc1ccc(NC(=O)C2CCC(CNS(=O)(=O)c3cccc4nsnc34)CC2)cc1OC (stereo unspecified),3%,u,u,-3%,-21%
COc1ccc(NC(=O)c2cc3cccc(OC)c3oc2=Nc2ccc(C(=O)O)cc2)cc1OC,u,-14%,14µM*,4%,u
CCc1ccccc1NS(=O)(=O)c1ccc2[nH]cc(C(=O)NC3CCCC3)c(=O)c2c1,13µM*,-1%,6%,-4%,u
Nc1c(S(=O)(=O)c2cccs2)c2nc3ccccc3nc2n1/N=C/c1cccc(O)c1,7.9µM*,-1%,0%,4%,3.2µM*[quencher]
C=CCN1C(=O)/C(=C2\SC(N3CCOCC3)=NC2=O)c2cc(Br)ccc21,9%,-3%,16µM*,-12%,-27%
CC(C)[N+]1(C)C2CCC1CC(OC(=O)C(CO)c1ccccc1)C2 (stereo unspecified),9%,-2%,5%,-7%,8%
Cc1oc(-c2ccccc2)cc1C(=O)Nc1ccc(N(C)C)cc1,5%,1%,13µM*,-1%,14µM*[quencher]
Fc1c(CSC(=S)N2CCOCC2)cccc1CSC(=S)N1CCOCC1,-6%,-4%,6%,-6%,-19%
CC(C)COc1ccc(/C=C2/Sc3ccccc3C2=O)cc1,12%,0%,4.5µM*,4%,-5%
O=C1N=c2ccccc2=C1c1sc(NS(=O)(=O)c2ccccc2)nc1O,5%,-26%,7.1µM*,0%,u
Cn1cc(/C=C2\SC(=O)NC2=S)c2ccccc21,u,12%,2µM*,17%,u
COc1c(C=O)c(O)cc2c1C(=O)c1ccccc1C2=O,u,u,7.9µM*,1%,u
CCC12CN3CC(CC)(CN(C1)C3c1c[nH]c3ccccc13)C2=O (stereo unspecified),2%,-1%,5%,-3%,-15%
O=C(CCN1C(=O)/C(=C/C=C/c2ccccc2)SC1=S)Nc1cccnc1,-1%,2%,u,0%,-5%
CN1/C(=C\C=C2/C(=O)Oc3ccccc3C2=O)C(C)(C)c2ccccc21,13%,-1%,u,2%,u
Cc1ccc(C)c(N(C)C(=O)c2cn(C)c(=O)c3ccccc23)c1,-4%,-3%,0%,-5%,-5%
O=C=Nc1ccc(Cl)c(Cl)c1,x,-5%,x,-5%,x
Oc1c(Cl)cc(Cl)cc1C(C#Cc1ccccc1)N1CCOCC1 (stereo unspecified),-4%,-1%,14µM*,-2%,u
SMILES,Tau fibril FP,TexasRed fluor,Tau ThT inhib,TRb-SRC2 inh,Tau fluor cs
COc1ccc(NC(=O)CC2Nc3cc(C)c(C)cc3NC2=O)c([N+](=O)[O-])c1 (stereo unspecified),u,0%,11µM*,-7%,u
Cc1snc(SCC(=O)c2ccc([N+](=O)[O-])cc2)c1C#N,u,-6%,14µM*,-7%,-26%
Cc1[nH]n(-c2ccccc2)c(=O)c1N=Nc1ccc2c(c1)OCCO2,-18%,-1%,3.5µM*,0%,u
CCCOc1ccc(-c2nonc2NC(=O)c2cc(OC)c(OC)c(OC)c2)cc1OCCC,u,5%,-9%,1%,u
CCC(C)C(=O)Nc1nc(C)c(-c2csc(Nc3cc(OC)ccc3OC)n2)s1 (stereo unspecified),u,-4%,u,3%,14µM*[quencher]
Cc1cc(O)ccc1Nc1nc(-c2cccs2)cs1,4%,3%,14µM*,-5%,25µM*[quencher]
CCN(CCNC(=O)c1ccc(CSc2nc3ccncc3[nH]2)cc1)c1ccccc1,1%,-6%,u,4%,25µM*[quencher]
Cc1c(C)[n+](=O)c2c(n1[O-])C(Br)CCC2Br (stereo unspecified),-11%,-2%,u,-7%,-12%
CCn1cnc2cc(NCc3ccc(C)cc3)ccc21,-5%,-4%,u,-9%,-24%
S=C(NC1CCCCC1)N(CCc1ccccc1)CCc1ccccc1,-11%,1%,-9%,-4%,-22%
CC(C)(C)/C(O)=C/c1nc2ccccc2oc1=O,-6%[2.34 µM],-9%,-2%,-2%,-4%
CCN(C(=O)COc1cccc2cccnc12)C1CCS(=O)(=O)C1 (stereo unspecified),u,1%,25µM*,4%,-28%
Cc1ccc(S(C)(=O)=O)cc1S(=O)(=O)Nc1cccc(Cl)c1,4%,-1%[53 µM],9%,-5%[53 µM],6%
CC(=O)Nc1cccc(C(=O)/C=C/c2ccc(N(C)C)cc2)c1,0%,-11%,25µM*,8%,16µM*[quencher]
CC(C)(C)c1ccc(OCc2ccc(C(=O)N/N=C/c3ccc(O)c(O)c3)cc2)cc1,14%,-1%,u,-6%,16µM*[quencher]
COc1cccc(C(=O)NCCc2csc3nc(-c4ccccc4F)nn23)c1OC,-6%,-2%,-1%,0%,-7%
COc1ccc2c([N+](=O)[O-])c(Cl)[nH]c2c1,u,0%,28µM*,5%,u
COc1ccc(-c2nc3c(c4c2C[C@H](c2ccccc2)OC4)CN(C(=O)c2cc(I)ccc2F)CC3)c(C)c1,-1%[11.6 µM],-3%[11.2 µM],1%[11.5 µM],2%[11.2 µM],6%[11.6 µM]
O=C1C(=O)N(Cc2ccc(Cl)c(Cl)c2)c2ccccc21,-4%,-1%,14µM*,0%,-27%
Cc1ccccc1-c1cc(-n2ccnc2)ncn1,-3%,-3%,u,0%,-14%
CNc1nc(N/N=C/c2ccc([N+](=O)[O-])cc2)nc(Nc2ccccc2)n1,-7%,1%,4µM*,-2%,16µM*[quencher]
CC(C)C(=O)c1cn(CC(=O)NCc2ccco2)c2ccccc12,0%,0%,0%,-3%,1%
O=C(O)C1=CC(=C(c2ccc(O)c(C(=O)O)c2)c2ccc(O)c(C(=O)O)c2)C=CC1=O,u,u,32µM*,u,u
CCCSc1nnc(NC(=O)c2ccco2)s1,2%,-1%,-7%,-3%,-7%
Cn1c(=O)c2[nH]c(N=Nc3ccc(N)cc3N)nc2n(C)c1=O,-9%,-5%,14µM*,3%,u
COc1cccc(-c2ccc3c(N)c(C(=O)c4ccc(Cl)cc4)sc3n2)c1,u,-4%,4.5µM*,6%,2.8µM*[quencher]
